In PubChem BioAssay AID2391 (Southern Research Specialized Biocontainment Screening …, 2010):
The campaign covered roughly 310,000 compounds. About 410 (0.13%) were called active. Inconclusive results (about 2%) are left out. The rule behind the calls is not given here. Only a sample is shown. Potency and affinity values are given separately.

assay: RSV antiviral activity via CPE protection, HEp-2 cells, primary 10 µM value included (AID 2391); details: RSV-induced CPE inhibition, at 10 µM, active compounds read high

CPE inhibition, inactive:
CCC(=O)NC(=S)Nc1ccc2oc(-c3ccc(OC)cc3)nc2c1 -0.44%
Cc1[nH]c2c(Cl)cccc2c(=O)c1CN1CCCCCC1 -1.59%
CC(=O)c1ccc(C(=O)NC2CCCN(Cc3ccccc3F)C2)cc1 (stereo not given) -0.91%
Cc1nc(N)nc(N/N=C/c2c(F)cccc2Cl)n1 0.02%
O=C1CS/C(=N/N=C\c2ccn[nH]2)N1 6.91%
Cc1c(C(=O)O)cccc1-c1ccc(/C=N/n2cnnc2)o1 0.79%
COc1ccc(C(=O)OCC(=O)N(C)C2CCS(=O)(=O)C2)cc1Br (stereo not given) 1.57%
CCOC(=O)c1c(CC(C)C)csc1NC(=O)COC(=O)c1cc(OC)c(OC)cc1[N+](=O)[O-] 3.28%
C[C@@H]1NS(=O)(=O)[C@H]2C[C@@H]3C=C[C@]2(O3)[C@H]1OC(=O)Nc1ccc(C(F)(F)F)cc1[N+](=O)[O-] 0.31%
Cc1cc(C(=O)O[C@H]2[C@H](Cc3ccccc3)NS(=O)(=O)[C@H]3C[C@@H]4C=C[C@]23O4)ccc1[N+](=O)[O-] 1.3%
CCN(Cc1ccccc1)C(=O)Cc1c[nH]c2ccccc12 4.41%
Cc1ccc(-c2ccc(/C=N/NC(=S)Nc3ccccc3)o2)cc1[N+](=O)[O-] 17.4%
O=[N+]([O-])c1ccc(-c2ccc(/C=N/O)o2)cc1 11.6%
CC(=O)Nc1ccc(NC(=O)CSc2ccc(-c3ccc4c(c3)OCO4)nn2)cc1 3.37%
CCOC(=O)C1CCCN(c2c(Nc3ccc(C)c(C)c3)c(=O)c2=O)C1 (stereo not given) 1%
COc1cccc(OCCCN2CCN(S(=O)(=O)c3ccc(NC(C)=O)cc3)CC2)c1 3.71%
CCc1c(C(=O)Nc2cc(C)cc(C)c2)[nH]c(C)c1C(C)=O 2.64%
COc1ccc(C(CNC(=O)COc2ccccc2)N2CCCCC2)cc1 (stereo not given) 0.71%
COc1ccc(C(CNC(=O)Cc2ccccc2)N2CCCCC2)cc1 (stereo not given) -0.35%
NC(=O)c1ccsc1NC(=O)COC(=O)c1nc(Cl)ccc1Cl -1.24%
c1ccc2[nH]c(CN3CCCCCC3)nc2c1 0.95%
c1ccc(N2CCN(c3nc4ccccc4[nH]3)CC2)nc1 -2.6%
COc1ccccc1N1CCN(Cc2nc3ccccc3[nH]2)CC1 1.74%
Oc1ccc(N2CCN(Cc3nc4ccccc4[nH]3)CC2)cc1 13.2%
COC(CNS(=O)(=O)c1cccc2nonc12)OC 3.28%
CCN(CC(=O)Nc1c(F)cccc1F)C(=O)c1ccc(N2CCCCC2)c([N+](=O)[O-])c1 5.38%
Cc1csc(NC(=O)c2ccc[nH]c2=O)n1 0.61%
COc1ccc(OCCOC(=O)C(C)NS(=O)(=O)c2ccc(NC(C)=O)cc2)cc1 (stereo not given) 0.13%
CCOC(=O)N1CCN(CC(=O)Nc2nc3ccc(OC)cc3s2)CC1 10.2%
O=c1c2ccccc2nc(SCc2ccc([N+](=O)[O-])cc2)n1CCCO 4.2%
Cn1c(SCC#N)nc2ccccc2c1=O 2.04%
O=C(CSc1nc2ccccc2n1CC(=O)NCc1ccccc1)NCc1ccco1 -0.09%
CCC(Sc1nc2ccccc2c2nc3ccccc3n12)C(=O)NCc1ccco1 (stereo not given) -0.18%
CCn1c(SCC#N)nc2ccccc2c1=O 1.07%
Cc1cccc(C(=O)O/N=C/c2c(N3CCOCC3)n(C)c3ccccc23)c1 -0.89%
COC(=O)Cc1c(C)c2ccc(OC3CCCCC3=O)cc2oc1=O (stereo not given) 6.9%
CN(C)c1ccc(NC(=O)CSc2nc(C3CC3)nc3ccccc23)cc1 3.13%
CCC(C)NC(=O)c1nc2c(nnn2Cc2ccccc2Cl)c(=O)[nH]1 (stereo not given) 1.33%
CC1C2C(C)N(C)C(=O)N(C)C2N(C)C(=O)N1C (stereo not given) 2.07%
CCOc1ccc2nc(NC(=O)C(NS(=O)(=O)c3cccs3)C(C)C)sc2c1 (stereo not given) 19.6%
CCOc1ccc2nc(NS(=O)(=O)c3cccs3)sc2c1 1.43%
CCCC(=O)Nc1nc2ccc(OCC)cc2s1 2.67%
CC1(C(=O)Nc2nc3ccccc3s2)CC1(Br)Br (stereo not given) 9.49%
C/C(=N/NS(C)(=O)=O)c1ccc2ccccc2c1 -0.76%
CC(C)C(=O)Nc1cccc(-c2cnc3ccccc3n2)c1 -1.56%
O=C(NNC(=O)C1CC1c1ccccc1)Nc1ccccc1 (stereo not given) 1.51%
Cc1cc(N2CCN(c3ccccc3Cl)CC2)n2cc(-c3ccccc3)nc2n1 5.23%
Cc1cc(N2CCOCC2)n2cc(-c3ccccc3)nc2n1 1.5%
CCCC(=O)N/C(N)=N/c1nc(C)c2ccccc2n1 0.78%
N#CCCn1cc(CNC2CCC(O)CC2)c2ccccc21 (stereo not given) 2.18%
Cn1nc(SCC(=O)O)sc1=S -0.46%
Cc1ccc2cc(CN(Cc3ccco3)C(=S)NCC3CCCO3)c(=O)[nH]c2c1C (stereo not given) 2%
Cc1ccc2cc(CN(CC3CCCO3)C(=S)NCc3ccco3)c(=O)[nH]c2c1 (stereo not given) 1.42%
COc1ccc(C(=O)COC(=O)CCn2nnc(-c3cccs3)n2)cc1 1.36%
NC(=O)C1CCN(c2ccc(C(F)(F)F)cc2[N+](=O)[O-])CC1 16.8%
O=[N+]([O-])c1cc(C(F)(F)F)ccc1N1CCCC(O)C1 (stereo not given) 9.15%
COCC1CCN(C(=O)C2CCC(=O)N(Cc3cccc(F)c3)C2)CC1 (stereo not given) 2.17%
c1ccc2c(c1)ncn2Cc1nnc2sc(-c3ccncc3)nn12 -0.84%
c1ccc(Cc2nn3c(Cn4cnc5ccccc54)nnc3s2)cc1 5.56%
c1csc(-c2nn3c(Cn4nnc5ccccc54)nnc3s2)c1 26.6%
c1ccc2c(c1)nnn2Cc1nnc2sc(-c3ccncc3)nn12 1.65%
Clc1cccc(-c2nn3c(Cn4cnc5ccccc54)nnc3s2)c1 34%
c1cncc(-c2nn3c(Cn4cnc5ccccc54)nnc3s2)c1 15.6%
Cc1ccc[n+](C(C)C(=O)Nc2ccc(C)c([N+](=O)[O-])c2)c1 (stereo not given) 0.22%
COc1cccc(NC(=O)CNc2cc(S(=O)(=O)N3CCOCC3)ccc2N2CCCC2)c1 -0.7%
CC(C)(C)C(=O)NC(=S)NCCc1ccccc1 2.62%
CC(C)(C)CC(=O)NC(=S)NCc1ccccc1 5.07%
COc1ccc(/C(C)=N/OCC(=O)N=Nc2c(O)[nH]c3ccc(Br)cc23)cc1 4.9%
O=C(Nc1ccc(F)cc1F)C1CC(=O)N(Cc2ccccc2)C1 (stereo not given) 0.74%
CCc1c(C)nc2ncnn2c1N1CCC(C(=O)NCc2cccs2)CC1 11%
O=C(NC(=S)NNC(=O)c1ccccc1O)c1cccc([N+](=O)[O-])c1 16.2%
CCn1c(C2CC(=O)N(Cc3ccccc3)C2)nc2ccccc21 (stereo not given) 1.99%
C=CCN1CC(c2nc3ccccc3n2CCOc2ccccc2)CC1=O (stereo not given) 0.6%
Cn1c(SCC(=O)NC2CCCC2)nnc1-c1ccncc1 0.88%
COc1ccc(C(=O)Nc2cccc(C(=O)N3CCCCC3)c2)cc1 3.16%
CCc1ccccc1Nc1nc(N)nc(COC(=O)c2c(C)noc2C)n1 3.24%
Cc1ccccc1Nc1nc(N)nc(COC(=O)c2cccn2C)n1 4.72%
Cc1cc(C)nc(-n2nc(C)c(Oc3ccccc3O)c2C)n1 1.29%
Cc1nn(-c2ccccn2)c(C)c1Oc1ccccc1O 0.08%
CCC(=O)c1ccc(OCC(=O)N(C)CC(=O)Nc2cccc(F)c2)cc1 -0.9%
CC(=O)Nc1ccc2c3c(cccc13)CC2 3.08%
Cc1cccc(NC(=O)[C@H](Cc2c[nH]c3ccccc23)NC(=O)[C@@H]2Cc3ccccc3CN2)c1 3.9%
COc1ccc(NC(=O)[C@H](Cc2c[nH]c3ccccc23)NC(=O)[C@@H]2Cc3ccccc3CN2)cc1 1.35%
Cc1cc(N2CCOCC2)nc2ccc(NC(=O)CCC(=O)N3CCN(c4ccccc4F)CC3)cc12 13.8%
CC(NC(=O)COc1ccc(Br)cc1)C(=O)O (stereo not given) 0.8%
CN1CCN(C2=NC(=O)/C(=C/c3ccccc3OS(=O)(=O)c3ccccc3)S2)CC1 1.12%
O=C1N=C(N2CCOCC2)S/C1=C\c1ccc(OS(=O)(=O)c2ccccc2)cc1 0.11%
CC(=O)N1c2ccccc2N(Cc2ccc(C)cc2C)C(=O)C1(C)C 5.65%
Cc1cc(C)nc(NC(=O)c2c(F)c(F)c(F)c(C(=O)Nc3cc(C)cc(C)n3)c2F)c1 -2.23%
CCn1cc(C(=O)O)c(=O)c2cc(F)c(N3CCN(C(=S)NC(=O)c4ccccc4)CC3)cc21 -1.03%
CCn1cc(C(=O)NCc2ccco2)c(=O)c2cc(F)c(N3CCN(C(=O)c4ccco4)CC3)cc21 0.76%
CCn1cc(C(=O)NCc2ccncc2)c(=O)c2cc(F)c(N3CCN(C(=O)c4ccco4)CC3)cc21 4.28%
CCC(=O)N1CCN(c2cc3c(cc2F)c(=O)c(C(=O)O)cn3CC)CC1 0.7%
COc1ccccc1C1CCCN1Cc1nc(-c2cc3c(cc2Cl)OCO3)oc1C (stereo not given) 1.45%
CCOc1ccccc1-c1nc(CN2CCCC2c2nccs2)c(C)o1 (stereo not given) 5.15%
